NLRP3 yeast inh: NALP3 inhibition in yeast; AID 2825; inhibition, % at 10 µM; 330,000 tested, 0.39% active; Yeast reconstituted NLRP3/ASC/caspase-1, beta-gal luminescence, 24 h;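 active = inhibition of 50% or more; inactive = inhibition below 50%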;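 note: plate controls were induced DMSO wells for no effect and uninduced yeast grown without galactose for full effect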
SKKanGAS inh: inhibitors of SKKanGAS S. pyogenes growth in kanamycin (SK-promoter or general growth effect). inhibition, % at 7.5 µM. AID 1662. 300,000 tested, 1.3% active. BacTiter-Glo, 6 h;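 active = mean replicate score, as percent of positive control median, at least 50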;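 note: strain carries kanamycin resistance gene driven by streptokinase promoter and grows in 40 µg/ml kanamycin; loss of luminescence reflects streptokinase promoter inhibition or plain growth inhibition; 0% = median of DMSO wells and 100% = positive control at its reference dose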
TIM10 inh: TIM10 yeast growth inhibition; S. cerevisiae TIM10 strain growth, BacTiter-Glo luminescence, 24 h; inhibition, % at 10 µM; 330,000 tested, 1.4% active; AID 463195;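 active = inhibition of 40% or more at the single tested concentration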;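 note: wild-type TIM10 isogenic control strain grown at permissive 25 °C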
tim10-1 inh: inhibits growth of tim10-1 mutant yeast; inhibition, % at 20 µM; 330,000 tested, 2.2% active; S. cerevisiae tim10-1 ts strain growth, BacTiter-Glo, 24 h; AID 463190;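 active = inhibition of at least 40%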;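 note: mutant grown at 25 °C; 0% = DMSO wells with yeast and 100% = wells holding no yeast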
NALP1 yeast inh: NALP1 inhibition; inhibition, % at 10 µM; 280,000 tested, 0.61% active; S. cerevisiae NALP1/ASC/caspase-1 growth, X-gal OD620, 72 h; in the data active = inhibition mostly above about 24%, no sharp cut-off; inactive = mostly below about 32%
tim23-1 inh: growth inhibitors of tim23-1 mutant yeast; S. cerevisiae tim23-1 growth, BacTiter-Glo luminescence, 24 h; inhibition, % at 20 µM; 330,000 tested, 1.3% active;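 active = growth inhibition of the mutant yeast at or above 50%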;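 note: temperature-sensitive mutant grown at 25 °C; plate controls were DMSO-treated mutant yeast for no effect and medium wells lacking yeast for full effect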
Numbers without * were called inactive; · = no result shown; ! = not active in a repeat. The list is not random: actives were taken first. Their share in the collection is about 4.9%.

SMILES	NLRP3 yeast inh	SKKanGAS inh	TIM10 inh	tim10-1 inh	NALP1 yeast inh	tim23-1 inh
CN1CCN(c2nc(Nc3cccc(C(F)(F)F)c3)nc(N3CCOCC3)n2)CC1	19	-1	7	11	22	5
COc1ccc(C(=O)c2ccc(OC)c(OC)c2)cc1OC	1	5	5	19	-3	18
CCn1c(SCc2ccccc2Cl)nc2ccccc21	16	74*	5	33	-4	43
COc1ccc(C2(c3ccc(OC)cc3)NC(=O)N(CC(=O)N(C)C3CCC(C)CC3)C2=O)cc1 (stereo unspecified)	16	·	5	-4	·	0
O=C(Nc1nccs1)c1ccc(-c2ccc(F)c(Cl)c2)o1	16	75*	23	21	1	39
COc1ccc(CCNC(=O)CCc2nnc(Cc3ccc4c(c3)OCO4)o2)c(OC)c1	9	-2	8	-2	23	-3
O=[N+]([O-])c1ccc(O)c(Nc2ncnc3ccc(Br)cc23)c1	13	51*	-13	-51	-2	-22
CCOc1ncccc1C(=O)Nc1cc(S(=O)(=O)N2CCOCC2)ccc1OCC(F)(F)F	12	·	-9	2	·	-6
O=C(Nc1ccc(NC(=O)c2cccs2)cc1)c1ccc(Br)o1	12	4	6	-20	13	42
CC1(C)CC[C@]2(C(=O)O)CC[C@]3(C)C(=CCC4[C@@]5(C)CC[C@H](O)C(C)(C)C5CC[C@]43C)C2C1 (stereo partly specified)	·	105*	·	·	23	·
CCOC(=O)c1cc2sc(C)cc2n1CC(=O)N1CCOCC1	17	-2	-12	17	36*	0
Oc1ccc(-c2nnc(Nc3cccc(O)c3)c3ccccc23)cc1	-9	19	-4	-8	44*	-7
CCC(=O)N1CCc2cc(Br)cc(S(=O)(=O)CCC(=O)N(CC)CC)c21	2	-8	6	5	4	2
CCOc1ccc(C(=O)NCC(=O)NCCCSc2ccccc2)cc1OCC	14	-4	-7	14	-2	8
COc1ccc(S(=O)(=O)N2CCN(C)CC2c2ccccc2)cc1OC (stereo unspecified)	11	·	-4	-13	·	7
O=C(Nc1cccnc1Cl)C1CCCN(c2ncnc3c2nc2n3CCCCC2)C1 (stereo unspecified)	20	1	4	14	-12	14
NC(=S)N/N=C/c1c(O)c(Br)cc2oc3c(c12)CCCC3	15	87*	24	20	-2	20
CC(=O)Nc1ccc(OCc2cccc3ccccc23)cc1	32	-4	12	30	29*	39
CCn1c(SCC(=O)Nc2nc3ccccc3s2)nc2c(c1=O)SC(C)C2 (stereo unspecified)	14	0	-15	15	6	28
CC[C@]12c3[nH]c4cc(-c5ccco5)ccc4c3CCN1C(=O)[C@@H](CC(=O)NCCC1=CCCCC1)C[C@@H]2C(=O)N1CCN(C(=O)c2ccco2)CC1	·	·	13	25	·	39
N#CCSc1nnc(-c2c[nH]c3ccccc23)o1	8	-3	4	5	12	22
O=C(NCc1ccccn1)c1cccc(NS(=O)(=O)c2ccccc2)c1	19	0	-5	6	·	18
COc1cc(/C=C/c2ccc3cccc(O)c3n2)cc(Br)c1OC	0	100*	26	33	17	24
COc1cc(/C=C2/CCC/C(=C\c3cc(O)c(OC)c(Cl)c3)C2=O)cc(Cl)c1O	18	43	2	4	24*	10
Nc1nc(SCC(=O)c2cc3ccccc3o2)n[nH]1	-2	-8	-4	10	22*	3
SMILES	NLRP3 yeast inh	SKKanGAS inh	TIM10 inh	tim10-1 inh	NALP1 yeast inh	tim23-1 inh
O=C(N1CCN(c2ncccn2)CC1)C12CC3CC(CC(C3)C1)C2	23	-1	25	5	·	36
Cc1cc(=O)oc2c3c(cc(OCC(=O)NC4CC4)c12)OC(C)(C)CC3	6	88*	-3	7	8	5
Cc1onc(-c2c(Cl)cccc2Cl)c1C(=O)NCCc1ccncc1	-3	-9	4	11	20	11
O=C(CCCn1c(=O)[nH]c2ccsc2c1=O)NCc1cccs1	-10	0	-14	19	21*	3
CC(NC(=O)c1ccco1)C1CCCO1 (stereo unspecified)	-3	1	1	11	44*	1
Cc1cc(NC(=O)CCC(=O)N(c2ccccc2)C(C(=O)NC2CCCC2)c2ccccc2C)no1 (stereo unspecified)	8	2	15	-11	0	2
COc1ccc(-c2nnc(NC(=O)c3cc(Cl)ccc3Cl)o2)cc1	8	86*	15	33	-12	1
Oc1ccccc1/C=N/Nc1nc2ccccc2o1	28	106*	26	10	-18	14
Cc1ccc(C(=O)O)cc1N=Cc1cc(Br)cc(Br)c1O	·	7	·	·	70*	·
Cc1ccc(NC(=O)NC(=O)COc2ccccc2C(N)=O)c(C)c1	26	·	-15	-8	·	-6
Cc1ccc(C(=O)NC(=S)Nc2ccc(-c3ccc(CO)o3)cc2)cc1	16	61*	20	36	13	17
COC(=O)c1ccc2nc(NC(=O)C(C)C)sc2c1	18	-5	28	38	-2	33
CC(=O)C(=Nc1ccc(Cl)cc1Cl)NNc1cccc(Cl)c1	14	52*	6	15	14	-3
CCOC(=O)c1[nH]c(C)c(CCC(=O)O)c1C	11	-7	-5	-8	41*!	-11
CCCN(CCC)S(=O)(=O)c1ccc(C(=O)Nc2nnc(COC)o2)cc1	10	69*	-11	24	-25	7
COc1ccc(S(=O)(=O)N(C)C[C@@H]2Oc3c(NS(=O)(=O)c4cn(C)cn4)cccc3C(=O)N([C@@H](C)CO)C[C@@H]2C)cc1	4	·	-9	9	·	8
CC(=O)c1cccc(NC(=O)C(Sc2ncnc3ccccc23)c2ccccc2)c1 (stereo unspecified)	22	12	17	6	·	14
C/C(N)=C(/C#N)C(=O)COC(=O)c1cccc2ccccc12	9	-14	27	23	14	-6
Cc1cc(CC(C)C)n(-c2nc3ccccc3c(=O)n2OCC(=O)N(C)C)n1	2	·	5	15	7	18
Cc1ccccc1NC(=S)N=Nc1c(O)n(C)c2ccc(S(=O)(=O)N3CCOCC3)cc12	6	46	17	10	10	12
O=C(c1ccccc1[N+](=O)[O-])N1CCN(c2ccc(N3CCOCC3)nn2)CC1	22	-3	-15	-3	·	-2
CSC[C@@H]1NC(=S)N(c2ccc(C)cc2)C1=O	-1	10	14	29	76*	44
COC(=O)COc1ccc(S(=O)(=O)N2CCCCCC2)cc1C	21	3	3	8	6	7
CNC(=O)/C(C#N)=C\c1cc(C)n(-c2ccc(N3CCOCC3)cc2)c1C	12	62*	-7	-6	-11	-14
CCc1sc(N(C(=O)Cc2ccccc2)c2ccc(F)cc2)nc1-c1ccccc1	14	55*	23	30	-12	19
Cc1nc2sc3c(c2c(=O)o1)CCCC3	9	0	6	6	21	14
Cc1cccc(OCC(=O)Nc2ccccc2N2CCCCC2)c1C	12	70*	3	16	·	20

Compound activity as filed in PubChem BioAssay.
